Compound activity as filed in PubChem.
BoNT-A LC inh2 = inhibitors of Botulinum neurotoxin A light chain protease; multiplex microsphere protease substrate cleavage, flow cytometry; inhibition, % at 10 µM; 0.17% of 360,000 active
Anthrax LF prot = inhibitors of Bacillus anthracis lethal factor protease; P15917; multiplex microsphere protease cleavage assay, LF; inhibition, % at 10 µM; 0.12% of 360,000 active; AID 588501
Target sequence (P15917 whole entry, looked up): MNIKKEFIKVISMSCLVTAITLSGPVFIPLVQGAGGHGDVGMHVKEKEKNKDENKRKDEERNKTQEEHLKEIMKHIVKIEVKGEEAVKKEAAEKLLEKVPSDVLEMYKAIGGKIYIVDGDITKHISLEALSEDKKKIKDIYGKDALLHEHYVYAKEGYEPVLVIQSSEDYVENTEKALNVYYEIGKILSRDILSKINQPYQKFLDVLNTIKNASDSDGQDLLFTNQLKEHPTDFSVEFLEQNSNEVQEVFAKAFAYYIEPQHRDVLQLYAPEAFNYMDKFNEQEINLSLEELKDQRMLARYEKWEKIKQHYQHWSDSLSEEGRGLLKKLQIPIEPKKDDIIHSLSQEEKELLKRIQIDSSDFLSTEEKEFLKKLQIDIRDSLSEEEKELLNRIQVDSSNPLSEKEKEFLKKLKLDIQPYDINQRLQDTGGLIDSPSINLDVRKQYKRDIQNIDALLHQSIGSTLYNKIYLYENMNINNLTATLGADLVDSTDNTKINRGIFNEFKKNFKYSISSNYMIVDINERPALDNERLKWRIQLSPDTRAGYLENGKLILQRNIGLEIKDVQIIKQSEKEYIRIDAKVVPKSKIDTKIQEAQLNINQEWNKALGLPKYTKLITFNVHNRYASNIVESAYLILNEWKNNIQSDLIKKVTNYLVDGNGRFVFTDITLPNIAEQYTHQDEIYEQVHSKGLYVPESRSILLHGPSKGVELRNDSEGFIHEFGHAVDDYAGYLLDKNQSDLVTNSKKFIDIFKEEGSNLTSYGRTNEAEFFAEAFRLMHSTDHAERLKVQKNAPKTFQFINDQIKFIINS
Bead autofluor = flagged as autofluorescent in microsphere protease counterscreen; compound autofluorescence counterscreen, microsphere flow cytometry; active compounds read high; fluorescence intensity (concentration not given with the values); 3.1% of 360,000 active; in the data active = fluorescence intensity above about 16000; inconclusive = no clear call, values can overlap the other calls
BoNT-F LC inh = blocks Botulinum neurotoxin F light chain protease; Multiplex microsphere protease cleavage assay, flow cytometry; inhibition, % at 10 µM; 0.22% of 360,000 active; in the data active = inhibition above about 35%, passing the limit was not always enough; inconclusive = no clear call, values can overlap the other calls
GDH-TPI counter-1 = inhibits GDH-TPI coupling enzymes, artifact for Mtb FBA screen; inhibition, % at 4.8 µM; AID 588335; GDH-TPI coupled enzyme counterscreen, NADH absorbance; 1.2% of 360,000 active; in the data active = inhibition above about 30%
FBA Mtb inh = inhibitors of M. tuberculosis fructose-bisphosphate aldolase; P9WQA3; purified M. tuberculosis FBA, fluorescence read-out; inhibition, % at 1 µM; 2.3% of 360,000 active; AID 588726; in the data active = inhibition above about 27%
Mtb FBA inh conf = confirmation of M. tuberculosis fructose-bisphosphate aldolase inhibitors; shares compounds with FBA Mtb inh; purified M. tuberculosis FBA, fluorescence read-out; inhibition, % at 1 µM; 78% of 5,600 active; in the data active = inhibition above about 27%
GDH-TPI counter-2 = GDH-TPI inhibition counter-screen for FBA inhibitors | shares compounds with FBA Mtb inh | GDH-TPI coupled enzyme counterscreen, fluorescence | inhibition, % at 1 µM | 81% of 5,600 active; in the data active = inhibition above about 10%
GDH-TPI dose = GDH-TPI dose response counter-screen for Mtb FBA. GDH-TPI coupled enzyme assay, fluorescence, artifact counterscreen. IC50, µM. 79% of 170 active. shares compounds with FBA Mtb inh; call rule not given here
Of the large screens only hits and unclear results are named; the others gave an inactive call (follow-up assays come after a bar, where shown). An excerpt weighted towards active compounds, which were near 6.7% of everything screened. Cut-off read from the data, not from the text of the source, unless noted: active = inhibition above about 30%; inconclusive = no clear call, values can overlap the other calls; inactive = below that.

O=[N+]([O-])c1nn(-c2ccc(Cl)cc2)n(O)c1=NCc1cccnc1	none
CCOc1ccc(-c2nnc(-c3ccco3)o2)cc1OCC	FBA Mtb inh 74.2 | Mtb FBA inh conf 130.1 | GDH-TPI counter-2 119.4
O=C(NCCc1ccccc1)c1ccc(=O)[nH]c1	none
Cc1cccc(Cc2c(C)nc3c(C(=O)NCc4ccco4)cnn3c2C)c1	Bead autofluor 23199, FBA Mtb inh 31.4 | Mtb FBA inh conf 194.3 | GDH-TPI counter-2 148.5
COc1cccc(C(=O)NCCN2C(=O)S/C(=C/c3cccs3)C2=O)c1OC	none
NC(=O)COC(=O)c1cc(Cl)cc(Cl)c1N	FBA Mtb inh 88.9 | Mtb FBA inh conf active | GDH-TPI counter-2 active
CC(=O)c1ccc(S(=O)(=O)N2CCCC(N(C)CCc3ccccn3)C2)cc1 (stereo unspecified)	FBA Mtb inh 75.7 (no result: BoNT-A LC inh2, Anthrax LF prot, Bead autofluor, BoNT-F LC inh) | Mtb FBA inh conf inactive | GDH-TPI counter-2 inactive
CCCCCCc1c(C)c2ccc(OCC(=O)N3CCC[C@H]3C(=O)O)c(C)c2oc1=O	FBA Mtb inh 81 | Mtb FBA inh conf 148 | GDH-TPI counter-2 113
CCOC(=O)c1c(-c2ccc(F)cc2)cn2ccccc12	FBA Mtb inh 99 | Mtb FBA inh conf 139 | GDH-TPI counter-2 100
S=c1nc(-c2ccccc2)n(-c2ccccc2)[nH]1	none
c1csc(C2Nc3ccccc3-c3nc4ccccc4n32)c1 (stereo unspecified)	FBA Mtb inh 58 | Mtb FBA inh conf 138 | GDH-TPI counter-2 97
Cc1ccc2c(c1)C(O)(CC(=O)c1ccc(C)s1)C(=O)N2 (stereo unspecified)	none
CC(=O)NC(=O)c1ccc(-c2ccc(Cl)cc2)o1	FBA Mtb inh 78 | Mtb FBA inh conf 46 | GDH-TPI counter-2 56
CN1CCN(C(=O)Nc2cccc3ccccc23)CC1	Bead autofluor 18834, FBA Mtb inh 40 | Mtb FBA inh conf inactive | GDH-TPI counter-2 inactive
CCS(=O)(=O)N1N=C(c2ccc(NS(C)(=O)=O)cc2)CC1c1ccccc1 (stereo unspecified)	FBA Mtb inh 109.1 | Mtb FBA inh conf inactive | GDH-TPI counter-2 inactive | GDH-TPI dose 0.98
COc1cc2c(cc1OC)-c1c3c(cc4c1[C@@H](C2)N(C)CC4)OCO3	none
O=C(Nc1ccc(N2CCCCC2)cc1)C1CCCN1S(=O)(=O)c1ccc(F)cc1 (stereo unspecified)	none
O=C(O)CCc1nn2c3ccccc3n(CCO)c2nc1=O	none
O=C(CC12CC3CC(CC(C3)C1)C2)NCC(=O)N1CCCC1	none
Cc1c(O)ccc2c(CC(=O)N[C@@H](Cc3ccc(O)cc3)C(=O)O)cc(=O)oc12	FBA Mtb inh 94 | Mtb FBA inh conf inactive | GDH-TPI counter-2 inactive | GDH-TPI dose 1.8
CNc1cc(-c2ccc(OC)nc2)ncn1	none
c1ccc(CN2CCN(C3CCCSc4ccccc43)CC2)cc1 (stereo unspecified)	none
CCCNS(=O)(=O)c1cccc(C(=O)OCc2cc(=O)oc3cc(OC)ccc23)c1	FBA Mtb inh 38 | Mtb FBA inh conf 76 | GDH-TPI counter-2 59
C=C(Cl)COc1ccc2c(CC)cc(=O)oc2c1	FBA Mtb inh 27.9 | Mtb FBA inh conf active | GDH-TPI counter-2 active
O=C(c1ccc(Cl)cc1)C1CCCN(Cc2cccc3cccnc23)C1 (stereo unspecified)	none
CC(=O)c1ccc(NC(=O)C(C)N(C)CC(=O)Nc2ccc(N3CCOCC3)cc2)cc1 (stereo unspecified)	none
CC1Cc2cc(/C(O)=C3/C(=O)C(=O)N(CCCn4ccnc4)C3c3ccc([N+](=O)[O-])cc3)ccc2O1 (stereo unspecified)	none
CC(C)n1nccc1NS(=O)(=O)c1ccccc1	none
CCCCn1c(N)c(N(CC(C)C)C(=O)c2c(CC)noc2C)c(=O)[nH]c1=O	none (no result: BoNT-A LC inh2, Anthrax LF prot, Bead autofluor, BoNT-F LC inh)
Cc1csc(SCC(=O)Nc2cccc(C)c2C)n1	none (no result: BoNT-A LC inh2, Anthrax LF prot, Bead autofluor, BoNT-F LC inh)
